Laboratory results published in PubChem BioAssay (Tox21).
Several values for one entry are separate records, joined by “and”; a condition that tells them apart may be missing. Identical values can stand only once. Inconclusive results are not listed. A structure can be active in one record and inactive in another. Activity calls are given as the source filed them. Unless noted, calls come from the whole dose curve; as a rule, active = well fitted curve in the direction sought with a large enough effect in the repeat runs; inconclusive = weak or mixed curves; inactive = no such curve, though single readings can be large; an effect the other way counts as inactive or inconclusive.

Experiments:
[1] = qHTS assay to identify small molecule antagonists of the androgen receptor (AR) signaling pathway using the MDA cell line in the presence of 0.5 nM R1881 - cell viability counter screen (AID 1259242); note: nearly all actives have a fitted effect of over 45% in size
Procedure, shortened: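 MDA-kb2 cells (MMTV-luciferase, AR/GR responsive) were treated with compounds plus 0.5 nM R1881 (final) for 16 hr at 37C, 0% CO2. Viability was then read in the same wells as live-cell protease fluorescence (CellTiter-Fluor, 30 min).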

[2] = qHTS assay to identify small molecule HDAC inhibitors (AID 1259364); note: top concentration of the series differs between compounds; nearly all actives have a fitted effect of over 45% in size
Procedure, shortened: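 Wild-type HCT-116 cells, plated overnight at 37 C, exposed to compounds 2 hr at 37 C; luminogenic HDAC-Glo substrate then added 30 min at room temperature. Luminescence reports relative endogenous class I/II HDAC activity.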

[3] = qHTS assay to identify small molecule HDAC inhibitors - cell viability counter screen (AID 1259365); note: series mostly up to about 92 µM; nearly all actives have a fitted effect of over 50% in size
Procedure, shortened: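 Counter screen in wild-type HCT-116 cells: compounds dissolved in DMSO are pin-transferred onto overnight-plated cells and left 2hr at 37C. ATP-based CellTiter-Glo luminescence then measures viable cells.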

[4] = qHTS assay to identify small molecule antagonists of the sonic hedgehog signaling (Shh) pathway - cell viability counter screen (AID 1259367); note: nearly all actives have a fitted effect of over 55% in size; note: potency is the fitted concentration of half-maximal effect
Procedure, shortened: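 Cells: 3T3 Gli1-Luc, 2,000/well, 4 hr pre-incubation. Compounds in DMSO, then conditioned medium. Incubation 24 hr, 37C, 5% CO2. CellTiter-Fluor at 23 hr, 1 hr, fluorescence.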

[5] = qHTS assay to identify small molecule agonists of the sonic hedgehog signaling (Shh) pathway (AID 1259368; calls by dose curve; note: nearly all actives have a fitted effect of over 15% in size; note: potency is the fitted concentration of half-maximal effect;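 for activity change: NIH/3T3-derived 3T3Gli1-Luc cells carrying a stable Gli1-driven firefly luciferase reporter; series mostly up to about 92 µM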)
Procedure, shortened: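 NIH/3T3-derived 3T3Gli1-Luc cells with stably integrated Gli1-driven firefly luciferase, 2,000 cells/well, compounds added after 4 hr. Incubated 24 hr at 37C, 5% CO2; luminescence read after 30 min with luciferase reagent at room temperature.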

[6] = qHTS assay to identify small molecule antagonists of the sonic hedgehog signaling (Shh) pathway (AID 1259369; calls by dose curve; note: nearly all actives have a fitted effect of over 45% in size; note: potency is the fitted concentration of half-maximal effect)
Procedure, shortened: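 NIH/3T3-derived Gli1-Luc reporter cells plated 4 h, dosed with compound, then stimulated with conditioned medium for 24 h at 37 C. Firefly luciferase luminescence read after 30 min with detection reagent at room temperature.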

[7] = qHTS assay to identify small molecule agonists of the sonic hedgehog signaling (Shh) pathway - cell viability counter screen (AID 1259366); note: nearly all actives have a fitted effect of over 50% in size; note: potency is the fitted concentration of half-maximal effect
Procedure, shortened: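 Cells are plated at 2,000 per well and left 4hr at 37C, 5% CO2 before compound addition. After 23hr of treatment, CellTiter-Fluor reagent is added for 1hr at 37C and fluorescence is measured.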

[8] = target: Androgen receptor (Homo sapiens) (UniProt P10275); test: qHTS assay to identify small molecule antagonists of the androgen receptor (AR) signaling pathway using the MDA cell line in the presence of 0.5 nM R1881 (AID 1259243); note: nearly all actives have a fitted effect of over 50% in size; note: potency is the fitted concentration of half-maximal effect
Chain of Androgen receptor (Homo sapiens) (P10275 whole entry, looked up): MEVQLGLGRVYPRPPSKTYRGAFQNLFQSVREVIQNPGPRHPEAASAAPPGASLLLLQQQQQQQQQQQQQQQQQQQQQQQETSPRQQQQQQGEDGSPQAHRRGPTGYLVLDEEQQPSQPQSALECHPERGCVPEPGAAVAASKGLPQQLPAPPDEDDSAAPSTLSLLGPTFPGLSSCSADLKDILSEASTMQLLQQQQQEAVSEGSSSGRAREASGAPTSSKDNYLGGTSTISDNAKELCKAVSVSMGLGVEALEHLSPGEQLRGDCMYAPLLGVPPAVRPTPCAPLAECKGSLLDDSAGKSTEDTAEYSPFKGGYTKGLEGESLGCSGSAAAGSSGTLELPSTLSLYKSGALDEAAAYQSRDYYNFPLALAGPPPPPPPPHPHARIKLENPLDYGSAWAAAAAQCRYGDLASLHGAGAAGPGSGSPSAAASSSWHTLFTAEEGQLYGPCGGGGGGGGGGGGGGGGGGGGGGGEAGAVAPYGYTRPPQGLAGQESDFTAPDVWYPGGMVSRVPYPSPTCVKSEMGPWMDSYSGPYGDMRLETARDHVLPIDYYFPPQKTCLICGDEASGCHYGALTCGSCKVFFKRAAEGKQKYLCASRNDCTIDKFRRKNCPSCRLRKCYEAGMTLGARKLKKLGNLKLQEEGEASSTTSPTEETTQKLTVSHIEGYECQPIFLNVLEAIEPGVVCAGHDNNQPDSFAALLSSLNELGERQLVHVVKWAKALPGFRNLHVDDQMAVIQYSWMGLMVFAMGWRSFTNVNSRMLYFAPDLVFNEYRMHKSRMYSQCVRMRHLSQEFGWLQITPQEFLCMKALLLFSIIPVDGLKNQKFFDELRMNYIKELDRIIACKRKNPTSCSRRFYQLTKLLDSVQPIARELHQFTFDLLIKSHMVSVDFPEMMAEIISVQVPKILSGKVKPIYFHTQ
Procedure, shortened: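 MDA-kb2 cells (MMTV-luciferase, responsive to AR and GR) at 3,000/well, rested 5 h at 37C, 0% CO2, then given compounds plus 0.5 nM R1881 (final) for 16 hr. Luciferase read with ONE-Glo after 30 min at room temperature.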

[9] = qHTS assay to identify small molecule phospholipidosis (PLD) inducers (AID 1259344; active = well fitted curve in the direction sought with a large enough effect; an effect the other way counts as inactive or inconclusive)
Procedure, shortened: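 Phospholipidosis is scored by imaging LipidTOX-stained pits in HepG2 cells exposed to compound for 24 h at 37 C; pit counts and integrated intensities per well and per cell serve as outputs.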

[10] = target: Estrogen receptor (Homo sapiens) (UniProt P03372); test: qHTS assay to identify small molecule antagonists of the estrogen receptor alpha (ER-alpha) signaling pathway using the BG1 cell line in the presence of 0.1 nM 17-beta-estradiol (AID 1259244); note: nearly all actives have a fitted effect of over 50% in size; note: potency is the fitted concentration of half-maximal effect
Chain of Estrogen receptor (Homo sapiens) (P03372 whole entry, looked up): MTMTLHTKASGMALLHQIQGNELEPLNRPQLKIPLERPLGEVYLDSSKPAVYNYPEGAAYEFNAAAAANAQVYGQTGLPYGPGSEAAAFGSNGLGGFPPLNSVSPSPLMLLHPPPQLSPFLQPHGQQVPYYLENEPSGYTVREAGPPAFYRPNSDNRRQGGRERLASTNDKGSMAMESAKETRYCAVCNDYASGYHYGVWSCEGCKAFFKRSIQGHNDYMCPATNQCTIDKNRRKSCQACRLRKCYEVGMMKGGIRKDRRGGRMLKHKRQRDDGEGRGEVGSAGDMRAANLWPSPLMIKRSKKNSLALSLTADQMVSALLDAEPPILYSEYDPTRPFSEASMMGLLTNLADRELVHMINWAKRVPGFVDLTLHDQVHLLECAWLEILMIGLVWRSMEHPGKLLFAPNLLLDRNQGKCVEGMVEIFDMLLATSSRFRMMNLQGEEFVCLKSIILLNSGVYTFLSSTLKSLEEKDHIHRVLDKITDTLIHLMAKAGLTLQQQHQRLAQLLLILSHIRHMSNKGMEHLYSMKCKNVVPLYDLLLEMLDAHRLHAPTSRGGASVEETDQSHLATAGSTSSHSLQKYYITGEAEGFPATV
Procedure, shortened: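 VM7Luc4E2 cells (endogenous full-length ER-alpha, 4×ERE-luciferase), kept 5 days in phenol red-free, charcoal-stripped FBS medium; 4,000 cells/well. Compounds added with 0.1 nM (final) 17beta-estradiol, 22 hr at 37C; luminescence read with ONE-Glo after 30 min.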
% is set by controls: 0 for no effect and ±100 for the full control effect.

C/C=C/C=N/NC(=O)c1ccncc1
inactive: Potency [1] | Potency [2] | Potency [3] | Potency [5] | Potency [6]
active: Potency [4] 26.6 µM

CCC(=O)CC(C)CC (stereo not given)
inactive: viability change, negative = cytotoxic [1] 2.57% [at 0.349 µM] | activity change, negative = cytotoxicity [3] 3.99% [at 0.349 µM] | viability change, negative = cytotoxic [7] 4% [at 0.349 µM] | viability change, negative = cytotoxic [4] 2.54% [at 0.349 µM] | activity change [5] -0.87% [at 0.349 µM, stronger effect = higher value]

Cc1cccc(Br)c1
inactive: Potency [1] | Potency [2] | Potency [3] | Potency [7] | Potency [5]
active: Potency [6] 27.4 µM

CC(C)OC(=O)c1cc(C(=O)OC(C)C)cc([N+](=O)[O-])c1
inactive: Potency [1] | Potency [3] | Potency [4] | Potency [5]

NCCCC(O)(P(=O)(O)O)P(=O)(O)O
inactive: Potency [1] | Potency [2] | Potency [7] | Potency [4] | Potency [5] | Potency [6]

COc1cc(C=C2CCC/C(=C\c3ccc(O)c(OC)c3)C2=O)ccc1O
active: Potency [8] 9.44 µM | Potency [4] 23.7 µM | Potency [5] 26.6 µM
inactive: Potency [9] | Potency [3]

Clc1nc2ccccc2s1
inactive: Potency [10] | Potency [2] | Potency [3] | Potency [7] | Potency [4] | Potency [5] | Potency [6]

CCc1ccc(C)nc1
inactive: Potency [8] | Potency [10] | Potency [2] | Potency [3] | Potency [7] | Potency [4] | Potency [5] | Potency [6]

O=C1NCCN1CCN1CCC(c2cn(-c3ccc(F)cc3)c3ccc(Cl)cc23)CC1
active: Potency [8] 11.9 µM | Potency [7] 18.8 µM | Potency [6] 13.3 µM
inactive: Potency [9] | Potency [2] | Potency [5]

NC(=O)C(=O)N/N=C/c1ccc([N+](=O)[O-])o1
inactive: Potency [8] | Potency [10] | Potency [9] | Potency [2] | Potency [3] | Potency [7] | Potency [4] | Potency [5]

O=C(c1ccccc1)c1cc(Cl)ccc1O
inactive: Potency [10] | Potency [2] | Potency [3] | Potency [7] | Potency [4] | Potency [5]

CCO[Si](CCCSSSSCCC[Si](OCC)(OCC)OCC)(OCC)OCC
inactive: Potency [10] | Potency [2] | Potency [3] | Potency [7] | Potency [4] | Potency [5]

C=CC(=C)CC/C=C(\C)CCC=C(C)C
inactive: activity change, negative = inhibition [10] 3.24% [at 19 µM] | activity change, negative = inhibition [2] 8.2% [at 19 µM] | activity change, negative = cytotoxicity [3] 3.69% [at 19 µM] | viability change, negative = cytotoxic [7] -6.51% [at 19 µM] | viability change, negative = cytotoxic [4] -4.46% [at 19 µM] | activity change [5] 0.047% [at 18.9 µM, stronger effect = higher value]

O=C1C=CC(=O)N1c1ccccc1
inactive: Potency [5]
active: Potency [8] 30.6 µM | Potency [10] 61.1 µM | Potency [7] 9.69 µM | Potency [4] 12.2 µM | Potency [6] 6.11 µM

OCCCc1cccnc1
inactive: Potency [8] | Potency [10] | Potency [2] | Potency [3] | Potency [7] | Potency [4] | Potency [5] | Potency [6]

CN1CCN(C2Cc3ccccc3Sc3ccc(Cl)cc32)CC1 (stereo not given)
inactive: Potency [10] | Potency [2] | Potency [3] | Potency [5]
active: Potency [8] 29.8 µM | Potency [6] 6.68 µM

Nc1ccc2cc3ccc(N)cc3nc2c1
inactive: Potency [9] | Potency [2] | Potency [5] | Potency [6]
inactive and 10.6 µM (active): Potency [8]

CCCCCCS
inactive: Potency [8] | Potency [2] | Potency [3] | Potency [7] | Potency [4] | Potency [5]

Clc1ccc(C(Cn2ccnc2)OCc2c(Cl)cccc2Cl)c(Cl)c1 (stereo not given)
inactive: Potency [10] | Potency [3] | Potency [4] | Potency [5]
active: Potency [8] 8.41 µM

CC(C)(c1cc(Br)c(OCCO)c(Br)c1)c1cc(Br)c(OCCO)c(Br)c1
inactive: Potency [2] | Potency [3] | Potency [4] | Potency [5]
active: Potency [8] 23.8 µM | Potency [6] 1.89 µM

OCCCS
inactive: Potency [8] | Potency [2] | Potency [3] | Potency [7] | Potency [4] | Potency [5]

COc1ccccc1C=O
inactive: Potency [8] | Potency [10] | Potency [3] | Potency [7] | Potency [4] | Potency [5] | Potency [6]

CCC(C)c1cc([N+](=O)[O-])cc([N+](=O)[O-])c1OC(=O)OC(C)C (stereo not given)
inactive: Potency [2] | Potency [3] | Potency [5]
active: Potency [8] 38.6 µM | Potency [4] 68.6 µM | Potency [6] 21.7 µM

Cc1cn[nH]c1
inactive: Potency [8] | Potency [2] | Potency [7] | Potency [4] | Potency [5] | Potency [6]

CCOCOCC
inactive: Potency [8] | Potency [10] | Potency [2] | Potency [7] | Potency [4] | Potency [5]

N#CSCSc1nc2ccccc2s1
inactive: Potency [8] | Potency [3] | Potency [5]
active: Potency [7] 10.9 µM | Potency [4] 24.3 µM | Potency [6] 1.93 µM

C=CC(=O)OCCC#N
inactive: Potency [8] | Potency [2] | Potency [3] | Potency [7] | Potency [4] | Potency [5] | Potency [6]

Cc1ccc(-n2[nH]c(C)c(N=Nc3cccc(-c4cccc(C(=O)O)c4)c3O)c2=O)cc1C
inactive: Potency [8] | Potency [2] | Potency [7] | Potency [4] | Potency [5]

Clc1cccnc1
inactive: Potency [8] | Potency [2] | Potency [3] | Potency [7] | Potency [4] | Potency [5] | Potency [6]

CC(C)CCOCCC(C)C
inactive: Potency [8] | Potency [10] | Potency [2] | Potency [3] | Potency [7] | Potency [4] | Potency [5] | Potency [6]
